# Measurements as given in the supplement of paper PMC8728848.
# This excerpt belongs to a sample that is enriched for the strongest signals.
# B1: Lmo1413 (Listeria monocytogenes), Q8Y783 (protein)
# chain: MKHAKKSLFTFIIFMTILSITFNPFSAKAAPLMLNLPAPQVDQLYIGDDYITGKLQQEVPMHYPGNAAYVLFNNKQYNITDYTVENDVNFRLKLPKTLEAGDTLNYFTITGNVLDPVAYPGQESYKLAGPFSPIEKANIQVNYVDETNQTLATSDTLSGKLGETYTTSPKAIDGYQVKETPTNATGTYTTNTETIQINYVYEKTAVEGANVSVEYINEATNESIAPTETLSGKIGTTFQAEVKEIDGYELSQVPSNQSGTYTDQTQSVIFKYKKITTPDEVAKDVTVTYKDTKGNQLADPVILKGDIGSTFETEAKSFKGYKLTKTPSNHSSVFTSDSQEVEYVYSKDDAVITPPVTPVNPDKPIINPVKPVNPATSTVPNKNISKKNTTKTVNQTGKTSTALQLPKTGDSENNLPLIIGVSLLISGVYIFTTRRKRVK
# Assays:
# Experiment in all cases: glycan array binding signal (z-score within array); higher = stronger binding
# Settings in all cases: glycan notation: IUPAC condensed, linker removed
# Gal(a1-3)Gal = target: Gal(a1-3)Gal
# How it was run: (§1)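 Glycan array data were curated from 3228 arrays in the Consortium for Functional Glycomics database and kept only where the protein sequence was available. Glycan names were converted to IUPAC-condensed notation, and columns mapping to the same glycan were averaged. The binding signal is a within-array Z-score, averaged across arrays of the same protein sequence at different concentrations or buffers and across linkers. Negative Z-scores can be read as non-binding.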
# [1] = target: Gal(a1-3)Gal(b1-4)[Fuc(a1-3)]GlcNAc(b1-2)Man(a1-3)[Gal(a1-3)Gal(b1-4)[Fuc(a1-3)]GlcNAc(b1-2)Man(a1-6)]Man(b1-4)GlcNAc(b1-4)GlcNAc
# How it was run: as §1
# Gal(a1-3)GalNAc = target: Gal(a1-3)GalNAc
# How it was run: as §1
# [2] = target: Gal(b1-3)GalNAc(b1-3)Gal(a1-4)Gal(b1-4)Glc
# How it was run: as §1
# [3] = target: Gal(b1-3)GlcNAc(b1-2)Man(a1-3)[Gal(b1-3)GlcNAc(b1-2)Man(a1-6)]Man(b1-4)GlcNAc(b1-4)GlcNAc
# How it was run: as §1
# [4] = target: Gal(b1-3)GlcNAc(b1-3)Gal(b1-3)GlcNAc
# How it was run: as §1
# [5] = target: Gal(b1-3)GlcNAc(b1-3)Gal(b1-4)[Fuc(a1-3)]GlcNAc(b1-6)[Gal(b1-3)GlcNAc(b1-3)]Gal(b1-4)Glc
# How it was run: as §1
# [6] = target: Gal(b1-3)[Fuc(a1-4)]GlcNAc(b1-2)Man(a1-3)[Gal(b1-3)[Fuc(a1-4)]GlcNAc(b1-2)Man(a1-6)]Man(b1-4)GlcNAc(b1-4)GlcNAc
# How it was run: as §1
# [7] = target: Gal(b1-3)[Fuc(a1-4)]GlcNAc(b1-3)Gal(b1-3)[Fuc(a1-4)]GlcNAc
# How it was run: as §1
# [8] = target: Gal(b1-3)[Neu5Ac(b2-6)]GalNAc
# How it was run: as §1
# [9] = target: Gal(b1-4)GlcNAc(b1-2)Man(a1-3)Man(b1-4)GlcNAc(b1-4)GlcNAc
# How it was run: as §1
# [10] = target: Gal(b1-4)GlcNAc(b1-2)Man(a1-3)[Man(a1-6)]Man(b1-4)GlcNAc(b1-4)GlcNAc
# How it was run: as §1
# Gal4S(b1-4)GlcNAc = target: Gal4S(b1-4)GlcNAc
# How it was run: as §1
# Glc(a1-4)Glc = target: Glc(a1-4)Glc
# How it was run: as §1
# GlcA(b1-3)GlcNAc = target: GlcA(b1-3)GlcNAc
# How it was run: as §1
# GlcA(b1-6)Gal = target: GlcA(b1-6)Gal
# How it was run: as §1
# [11] = target: GlcNAc(a1-3)Gal(b1-4)GlcNAc
# How it was run: as §1
# [12] = target: GlcNAc(a1-4)Gal(b1-4)GlcNAc(b1-3)Gal(b1-4)Glc
# How it was run: as §1
# [13] = target: GlcNAc(a1-6)Gal(b1-4)GlcNAc
# How it was run: as §1
# [14] = target: GlcNAc(b1-2)Gal(b1-3)GalNAc
# How it was run: as §1
# [15] = target: GlcNAc(b1-4)GlcNAc(b1-4)GlcNAc
# How it was run: as §1
# Kdn(a2-6)Gal(b1-4)GlcNAc = target: Kdn(a2-6)Gal(b1-4)GlcNAc
# How it was run: as §1
# [16] = target: Man(a1-3)[Man(a1-6)]Man(b1-4)GlcNAc(b1-4)GlcNAc
# How it was run: as §1
# [17] = target: Neu5Ac(a2-3)Gal(b1-4)GlcNAc(b1-2)Man(a1-3)[Neu5Ac(a2-6)Gal(b1-4)GlcNAc(b1-2)Man(a1-6)]Man(b1-4)GlcNAc(b1-4)GlcNAc
# How it was run: as §1
# [18] = target: Neu5Ac(a2-3)Gal(b1-4)[Fuc(a1-3)]GlcNAc(b1-3)Gal(b1-4)[Fuc(a1-3)]GlcNAc(b1-3)Gal(b1-4)[Fuc(a1-3)]GlcNAc
# How it was run: as §1
# [19] = target: Neu5Ac(a2-6)Gal(b1-4)GlcNAc(b1-3)GalNAc
# How it was run: as §1
# [20] = target: Neu5Ac(a2-6)GlcNAc(b1-4)GlcNAc(b1-4)GlcNAc
# How it was run: as §1
# [21] = target: Neu5Ac9Ac(a2-6)Gal(b1-4)GlcNAc
# How it was run: as §1
# Neu5Gc(a2-3)Gal(b1-4)Glc = target: Neu5Gc(a2-3)Gal(b1-4)Glc
# How it was run: as §1
binder,measurement,setting,value
B1,glycan array binding signal (z-score),Gal(a1-3)Gal,-0.219
same,glycan array binding signal (z-score),[1],0.065
same,glycan array binding signal (z-score),Gal(a1-3)GalNAc,-0.056
same,glycan array binding signal (z-score),[2],-0.2
same,glycan array binding signal (z-score),[3],-0.218
same,glycan array binding signal (z-score),[4],-0.215
same,glycan array binding signal (z-score),[5],-0.158
same,glycan array binding signal (z-score),[6],1.29
same,glycan array binding signal (z-score),[7],-0.139
same,glycan array binding signal (z-score),[8],2.02
same,glycan array binding signal (z-score),[9],-0.199
same,glycan array binding signal (z-score),[10],-0.229
same,glycan array binding signal (z-score),Gal4S(b1-4)GlcNAc,-0.075
same,glycan array binding signal (z-score),Glc(a1-4)Glc,2.23
same,glycan array binding signal (z-score),GlcA(b1-3)GlcNAc,1.78
same,glycan array binding signal (z-score),GlcA(b1-6)Gal,0.693
same,glycan array binding signal (z-score),[11],1.66
same,glycan array binding signal (z-score),[12],-0.095
same,glycan array binding signal (z-score),[13],1.42
same,glycan array binding signal (z-score),[14],2.98
same,glycan array binding signal (z-score),[15],0.095
same,glycan array binding signal (z-score),Kdn(a2-6)Gal(b1-4)GlcNAc,-0.144
same,glycan array binding signal (z-score),[16],-0.231
same,glycan array binding signal (z-score),[17],-0.29
same,glycan array binding signal (z-score),[18],0.379
same,glycan array binding signal (z-score),[19],-0.219
same,glycan array binding signal (z-score),[20],-0.222
same,glycan array binding signal (z-score),[21],-0.263
same,glycan array binding signal (z-score),Neu5Gc(a2-3)Gal(b1-4)Glc,-0.252
